# The full list was thinned out, with the strongest signals kept by preference.
# B1: GS13686A-pdi-553-26-553 (Parabacteroides distasonis) (protein)
# chain: NENPDKPTDDVNYNMNEPRLASTLRGGLIIEGNVEQRLKPLQIDFYSQMTVDGGGWGTKNYIQDDEWNNLVWEEYLKQIASINIVIRSLTEKDKDAYANTIAFARIWRVYVHTLAADKFGPMPFPAYEIVEANPPYKSLKDIYDEYFRELDAAINGFNDSAQPIFSDAGIDLIYKNDVSKWKRFANSLRLRLAVRLTEVDQEKCIAEANAAISSPAGLISDKADNAYMPPKADGSWGQDYNYTMFQITWSGPICMSKSVEKLVTNIGGVAWPQGVVNQTSGVAVSSVHPEKVDPRAPKIFQPGIENGDWKGLVYGPKAEEANTGIYQSKQCAELGFIIKDGYPYKSRPYDLFLSEEVHFLKAELYARGFIAGDAKSEYEAGVRASFATWGVTSEVDDYLTSTEKNEAGTSARYDDQQGAGNTALEKIITQKYIAGIPDLAQEGWNDKRRLNLPRLDVAVYRDQAVYNNNDKDILKSANFIKRMRYPTKESLINATEYEKGKSMLGGKGDIVSTPLWWDKNSNYCTSSK
# How the values were obtained:
# Assay in all cases: glycan array binding signal (z-score within array); higher = stronger binding
# Details in all cases: glycan notation: IUPAC condensed, linker removed
# [1] = biological target: Gal(b1-4)GlcNAc(b1-6)[Gal(b1-4)GlcNAc(b1-3)]GalNAc
# Procedure, shortened: (§1)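 Glycan array data were curated from 3228 arrays in the Consortium for Functional Glycomics database and kept only where the protein sequence was available. Glycan names were converted to IUPAC-condensed notation, and columns mapping to the same glycan were averaged. The binding signal is a within-array Z-score, averaged across arrays of the same protein sequence at different concentrations or buffers and across linkers. Negative Z-scores can be read as non-binding.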
# [2] = biological target: Gal3S(b1-4)[Fuc(a1-3)]Glc6S
# Procedure, shortened: as §1
# Gal6S(b1-3)GlcNAc = biological target: Gal6S(b1-3)GlcNAc
# Procedure, shortened: as §1
# Gal6S(b1-4)GlcNAc6S = biological target: Gal6S(b1-4)GlcNAc6S
# Procedure, shortened: as §1
# GalNAc(b1-4)Gal(b1-4)Glc = biological target: GalNAc(b1-4)Gal(b1-4)Glc
# Procedure, shortened: as §1
# [3] = biological target: GalNAc(b1-4)GlcNAc(b1-3)GalNAc(b1-4)GlcNAc
# Procedure, shortened: as §1
# [4] = biological target: GlcNAc(b1-2)[GlcNAc(b1-4)]Man(a1-3)[GlcNAc(b1-4)][GlcNAc(b1-2)[GlcNAc(b1-6)]Man(a1-6)]Man(b1-4)GlcNAc(b1-4)GlcNAc
# Procedure, shortened: as §1
# GlcNAc(b1-4)GlcNAc = biological target: GlcNAc(b1-4)GlcNAc
# Procedure, shortened: as §1
# [5] = biological target: GlcNAc(b1-6)Gal(b1-4)GlcNAc
# Procedure, shortened: as §1
# [6] = biological target: Man(a1-2)Man(a1-2)Man(a1-6)[Man(a1-3)]Man
# Procedure, shortened: as §1
# Man(a1-2)Man(a1-3)Man = biological target: Man(a1-2)Man(a1-3)Man
# Procedure, shortened: as §1
# Man(a1-6)Man = biological target: Man(a1-6)Man
# Procedure, shortened: as §1
# MurNAc(b1-4)GlcNAc = biological target: MurNAc(b1-4)GlcNAc
# Procedure, shortened: as §1
# [7] = biological target: Neu5Ac(a2-3)Gal(b1-3)GalNAc(b1-4)[Neu5Ac(a2-3)]Gal(b1-4)Glc
# Procedure, shortened: as §1
# [8] = biological target: Neu5Ac(a2-3)Gal(b1-3)GlcNAc(b1-2)Man(a1-3)[Neu5Ac(a2-3)Gal(b1-3)GlcNAc(b1-2)Man(a1-6)]Man(b1-4)GlcNAc(b1-4)GlcNAc
# Procedure, shortened: as §1
# [9] = biological target: Neu5Ac(a2-3)Gal(b1-3)GlcNAc(b1-3)Gal(b1-4)GlcNAc
# Procedure, shortened: as §1
# [10] = biological target: Neu5Ac(a2-3)Gal(b1-3)GlcNAc(b1-6)GalNAc
# Procedure, shortened: as §1
# [11] = biological target: Neu5Ac(a2-3)Gal(b1-3)[Fuc(a1-4)]GlcNAc(b1-3)Gal(b1-3)[Fuc(a1-4)]GlcNAc
# Procedure, shortened: as §1
# [12] = biological target: Neu5Ac(a2-3)Gal(b1-3)[Neu5Ac(a2-6)]GlcNAc(b1-3)[Fuc(a1-3)[Gal(b1-4)]GlcNAc(b1-6)]Gal(b1-4)Glc
# Procedure, shortened: as §1
# [13] = biological target: Neu5Ac(a2-3)Gal(b1-4)GlcNAc(b1-2)Man(a1-3)[Neu5Ac(a2-6)Gal(b1-4)GlcNAc(b1-2)Man(a1-6)]Man(b1-4)GlcNAc(b1-4)GlcNAc
# Procedure, shortened: as §1
# [14] = biological target: Neu5Ac(a2-3)Gal(b1-4)GlcNAc(b1-2)[Neu5Ac(a2-3)Gal(b1-4)GlcNAc(b1-4)]Man(a1-3)[GlcNAc(b1-4)][Neu5Ac(a2-3)Gal(b1-4)GlcNAc(b1-2)[Neu5Ac(a2-3)Gal(b1-4)GlcNAc(b1-6)]Man(a1-6)]Man(b1-4)GlcNAc(b1-4)GlcNAc
# Procedure, shortened: as §1
# [15] = biological target: Neu5Ac(a2-3)Gal(b1-4)GlcNAc(b1-3)Gal(b1-3)GlcNAc
# Procedure, shortened: as §1
# Neu5Ac(a2-6)Gal = biological target: Neu5Ac(a2-6)Gal
# Procedure, shortened: as §1
# [16] = biological target: Neu5Ac(a2-6)Gal(b1-3)GlcNAc(b1-3)[Gal(b1-4)GlcNAc(b1-6)]Gal(b1-4)Glc
# Procedure, shortened: as §1
# [17] = biological target: Neu5Ac(a2-6)Gal(b1-4)GlcNAc(b1-2)Man(a1-3)[Man(a1-6)]Man(b1-4)GlcNAc(b1-4)GlcNAc
# Procedure, shortened: as §1
# [18] = biological target: Neu5Ac(a2-6)Gal(b1-4)GlcNAc(b1-2)Man(a1-3)[Neu5Ac(a2-6)Gal(b1-4)GlcNAc(b1-2)Man(a1-6)]Man(b1-4)GlcNAc(b1-4)[Fuc(a1-6)]GlcNAc
# Procedure, shortened: as §1
# [19] = biological target: Neu5Ac(a2-6)Gal(b1-4)GlcNAc(b1-2)Man(a1-6)[Gal(b1-4)GlcNAc(b1-2)Man(a1-3)]Man(b1-4)GlcNAc(b1-4)GlcNAc
# Procedure, shortened: as §1
# [20] = biological target: Neu5Gc(a2-3)Gal(b1-4)[Fuc(a1-3)]GlcNAc
# Procedure, shortened: as §1
# [21] = biological target: Neu5Gc(a2-8)Neu5Gc(a2-3)Gal(b1-4)GlcNAc(b1-3)Gal(b1-4)GlcNAc
# Procedure, shortened: as §1
binder,measurement,setting,value
B1,glycan array binding signal (z-score),[1],-0.002
same,glycan array binding signal (z-score),[2],0.425
same,glycan array binding signal (z-score),Gal6S(b1-3)GlcNAc,22.6
same,glycan array binding signal (z-score),Gal6S(b1-4)GlcNAc6S,-0.176
same,glycan array binding signal (z-score),GalNAc(b1-4)Gal(b1-4)Glc,0.208
same,glycan array binding signal (z-score),[3],0.492
same,glycan array binding signal (z-score),[4],-0.24
same,glycan array binding signal (z-score),GlcNAc(b1-4)GlcNAc,-0.294
same,glycan array binding signal (z-score),[5],-0.023
same,glycan array binding signal (z-score),[6],-0.073
same,glycan array binding signal (z-score),Man(a1-2)Man(a1-3)Man,-0.226
same,glycan array binding signal (z-score),Man(a1-6)Man,0.458
same,glycan array binding signal (z-score),MurNAc(b1-4)GlcNAc,-0.226
same,glycan array binding signal (z-score),[7],-0.071
same,glycan array binding signal (z-score),[8],-0.099
same,glycan array binding signal (z-score),[9],-0.307
same,glycan array binding signal (z-score),[10],3.88
same,glycan array binding signal (z-score),[11],-0.153
same,glycan array binding signal (z-score),[12],-0.086
same,glycan array binding signal (z-score),[13],1.01
same,glycan array binding signal (z-score),[14],0.051
same,glycan array binding signal (z-score),[15],-0.389
same,glycan array binding signal (z-score),Neu5Ac(a2-6)Gal,-0.025
same,glycan array binding signal (z-score),[16],2
same,glycan array binding signal (z-score),[17],0.341
same,glycan array binding signal (z-score),[18],0.391
same,glycan array binding signal (z-score),[19],0.126
same,glycan array binding signal (z-score),[20],0.009
same,glycan array binding signal (z-score),[21],-0.323

# Source: the supplement of paper PMC8728848
